The text below walks through data of publication PMC7862700, “An all-to-all approach to the identification of sequence-specific readers for epigenetic DNA modifications on cytosine”.

Holding throughout (test): DAPPL (digital affinity profiling via proximity ligation, sequencing); 10 mM Tris-HCl pH 7.5, 50 mM NaCl, 1 mM DTT, 4% glycerol, room temperature, 30 min; GST-TFs on glutathione beads, 16-mer random dsDNA library, 0.1% formaldehyde crosslink after washing; high values mean tight binding
Conditions in all cases: protein: recombinant; tags: N-terminal GST; dsDNA, one strand shown

The target of assay [1] is T1, ERF (Homo sapiens, UniProt P50548 1-548).
T1 sequence: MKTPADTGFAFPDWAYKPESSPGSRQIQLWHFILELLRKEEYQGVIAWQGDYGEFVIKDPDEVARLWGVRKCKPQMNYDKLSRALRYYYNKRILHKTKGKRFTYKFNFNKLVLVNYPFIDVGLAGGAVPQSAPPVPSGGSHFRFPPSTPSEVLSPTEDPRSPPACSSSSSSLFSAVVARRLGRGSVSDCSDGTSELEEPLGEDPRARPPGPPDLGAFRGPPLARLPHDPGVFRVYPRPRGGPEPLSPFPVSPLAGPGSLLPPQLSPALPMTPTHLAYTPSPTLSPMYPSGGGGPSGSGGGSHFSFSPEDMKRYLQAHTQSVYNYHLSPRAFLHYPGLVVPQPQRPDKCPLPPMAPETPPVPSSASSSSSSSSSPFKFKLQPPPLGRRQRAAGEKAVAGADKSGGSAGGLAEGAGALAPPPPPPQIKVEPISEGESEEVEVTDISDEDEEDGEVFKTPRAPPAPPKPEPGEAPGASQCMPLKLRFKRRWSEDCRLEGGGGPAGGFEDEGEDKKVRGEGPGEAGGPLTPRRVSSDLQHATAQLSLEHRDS
Put shortly:
(§1)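 Pools were built from human transcription factors expressed in yeast as GST fusions, captured on glutathione beads and DNA-barcoded, along with a tag-only sample. Incubation with 200 nmole of a 16-mer random double-stranded DNA library lasted 30 min at room temperature in Tris/NaCl/DTT/glycerol buffer, and was followed by washing, 0.1% formaldehyde crosslinking, proximity ligation, PCR amplification and Illumina NextSeq500 sequencing. Binding signal is the quotient of each hexamer's read frequency for a factor and its frequency for the tag-only sample.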

Assay [2] has as its target T2, ETV3L (Homo sapiens, UniProt Q6ZN32 1-361).
T2 sequence: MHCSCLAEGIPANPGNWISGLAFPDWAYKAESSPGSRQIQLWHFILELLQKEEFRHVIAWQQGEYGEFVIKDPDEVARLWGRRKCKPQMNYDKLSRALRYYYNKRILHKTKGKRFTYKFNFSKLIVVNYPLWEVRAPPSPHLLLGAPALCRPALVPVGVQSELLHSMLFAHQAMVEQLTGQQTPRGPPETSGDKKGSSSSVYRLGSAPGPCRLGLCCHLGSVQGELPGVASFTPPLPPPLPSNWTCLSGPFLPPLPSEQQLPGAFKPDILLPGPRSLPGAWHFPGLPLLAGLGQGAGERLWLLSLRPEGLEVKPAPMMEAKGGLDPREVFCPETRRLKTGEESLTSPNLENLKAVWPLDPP
Put shortly:
as §1

Assay [3] addresses T3, ETS2 (Homo sapiens, UniProt P15036 1-469).
T3 sequence: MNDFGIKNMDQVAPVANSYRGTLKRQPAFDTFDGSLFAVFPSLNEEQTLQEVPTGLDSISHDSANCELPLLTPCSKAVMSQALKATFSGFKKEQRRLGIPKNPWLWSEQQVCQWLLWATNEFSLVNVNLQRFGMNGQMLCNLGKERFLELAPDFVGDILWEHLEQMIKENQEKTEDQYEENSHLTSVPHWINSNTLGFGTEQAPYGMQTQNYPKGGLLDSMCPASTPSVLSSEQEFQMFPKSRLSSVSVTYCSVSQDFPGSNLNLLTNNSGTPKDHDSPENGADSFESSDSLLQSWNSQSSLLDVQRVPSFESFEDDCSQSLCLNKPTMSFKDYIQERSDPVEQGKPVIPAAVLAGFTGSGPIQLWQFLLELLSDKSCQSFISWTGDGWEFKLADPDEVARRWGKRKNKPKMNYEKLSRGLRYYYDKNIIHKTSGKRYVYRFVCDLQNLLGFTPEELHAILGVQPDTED
A digest of the protocol: as §1

The target of assay [4] is T4, SPDEF (Homo sapiens, UniProt O95238 1-335).
T4 sequence: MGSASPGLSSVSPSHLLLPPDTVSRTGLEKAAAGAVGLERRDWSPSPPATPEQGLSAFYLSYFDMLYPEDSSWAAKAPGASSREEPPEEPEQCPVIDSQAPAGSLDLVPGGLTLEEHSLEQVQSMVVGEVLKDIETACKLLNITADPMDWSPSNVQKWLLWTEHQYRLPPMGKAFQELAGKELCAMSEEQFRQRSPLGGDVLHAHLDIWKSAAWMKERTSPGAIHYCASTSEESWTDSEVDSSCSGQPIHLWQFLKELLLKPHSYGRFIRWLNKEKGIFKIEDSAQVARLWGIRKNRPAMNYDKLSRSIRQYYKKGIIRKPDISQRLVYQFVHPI
Put shortly: as §1

Assay [5] addresses T5, ETV7 (Homo sapiens, UniProt Q9Y603 1-341).
T5 sequence: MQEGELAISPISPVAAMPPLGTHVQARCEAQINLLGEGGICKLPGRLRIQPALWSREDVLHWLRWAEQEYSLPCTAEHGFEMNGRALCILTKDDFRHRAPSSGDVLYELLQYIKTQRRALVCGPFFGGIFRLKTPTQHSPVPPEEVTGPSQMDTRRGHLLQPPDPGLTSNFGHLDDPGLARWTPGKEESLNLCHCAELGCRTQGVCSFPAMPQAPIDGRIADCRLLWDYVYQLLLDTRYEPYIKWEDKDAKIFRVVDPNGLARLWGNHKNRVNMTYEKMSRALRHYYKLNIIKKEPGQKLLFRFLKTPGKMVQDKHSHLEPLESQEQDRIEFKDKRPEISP
Put shortly:
as §1

In assay [6] the target is T6, ELF5 (Homo sapiens, UniProt Q9UKW6-2 1-255).
T6 sequence: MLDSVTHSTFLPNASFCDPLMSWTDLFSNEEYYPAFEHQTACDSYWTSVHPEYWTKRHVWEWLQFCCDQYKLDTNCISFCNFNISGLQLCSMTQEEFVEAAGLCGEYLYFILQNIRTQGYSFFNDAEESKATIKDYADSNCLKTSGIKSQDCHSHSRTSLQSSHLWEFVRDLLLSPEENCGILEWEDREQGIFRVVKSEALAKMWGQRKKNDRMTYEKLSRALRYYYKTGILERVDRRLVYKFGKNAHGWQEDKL
A digest of the protocol: as §1

In assay [7] the target is T7, ETV3 (Homo sapiens, UniProt P41162-2 1-143).
T7 sequence: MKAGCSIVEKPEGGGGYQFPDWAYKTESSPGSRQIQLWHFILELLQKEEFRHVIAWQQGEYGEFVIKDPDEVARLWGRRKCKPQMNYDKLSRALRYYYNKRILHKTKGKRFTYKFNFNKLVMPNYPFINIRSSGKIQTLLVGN
A digest of the protocol: as §1

The target in assay [8] is ETV6 (Homo sapiens, UniProt P41212 1-452). Put shortly: as §1
ETV6, sequence (P41212 whole entry): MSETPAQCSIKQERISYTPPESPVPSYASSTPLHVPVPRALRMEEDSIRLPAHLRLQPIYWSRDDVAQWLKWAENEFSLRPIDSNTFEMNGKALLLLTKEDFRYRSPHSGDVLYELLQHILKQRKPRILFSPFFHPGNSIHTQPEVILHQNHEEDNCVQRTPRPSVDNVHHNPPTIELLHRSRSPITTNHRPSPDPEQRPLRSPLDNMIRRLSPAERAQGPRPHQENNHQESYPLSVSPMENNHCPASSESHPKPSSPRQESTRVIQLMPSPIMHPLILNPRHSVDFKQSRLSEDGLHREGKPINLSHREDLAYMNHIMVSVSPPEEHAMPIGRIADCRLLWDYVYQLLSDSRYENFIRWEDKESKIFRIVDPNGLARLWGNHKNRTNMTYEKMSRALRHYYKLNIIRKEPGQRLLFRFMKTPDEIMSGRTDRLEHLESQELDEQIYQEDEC

Take CGATCT: the binding signal in assay [1] is 1.17 fold enrichment (6-mer frequency, TF over GST control); in assay [2] it was 1.32 fold enrichment (6-mer frequency, TF over GST control); in assay [3], 1.32 fold enrichment (6-mer frequency, TF over GST control); in assay [4] it was 1.25 fold enrichment (6-mer frequency, TF over GST control); in assay [5] it was 1.42 fold enrichment (6-mer frequency, TF over GST control); in assay [6], 1.27 fold enrichment (6-mer frequency, TF over GST control). Besides, the binding signal in assay [7] is 1.24 fold enrichment (6-mer frequency, TF over GST control); in assay [8] it was 1.2 fold enrichment (6-mer frequency, TF over GST control).
For AGATTT, the binding signal in assay [1] is 1.2 fold enrichment (6-mer frequency, TF over GST control); in assay [2], 1.17 fold enrichment (6-mer frequency, TF over GST control); in assay [3] it was 1.17 fold enrichment (6-mer frequency, TF over GST control); in assay [4], 1.05 fold enrichment (6-mer frequency, TF over GST control); in assay [5] it was 1.16 fold enrichment (6-mer frequency, TF over GST control); in assay [6] it was 1.22 fold enrichment (6-mer frequency, TF over GST control). Further, the binding signal in assay [7] was 1.05 fold enrichment (6-mer frequency, TF over GST control); in assay [8], 1.11 fold enrichment (6-mer frequency, TF over GST control).
For TCATAT, the binding signal is 1.22 fold enrichment (6-mer frequency, TF over GST control) in assay [1]; 1.3 fold enrichment (6-mer frequency, TF over GST control) in assay [2]; 1.27 fold enrichment (6-mer frequency, TF over GST control) in assay [3]; 1.23 fold enrichment (6-mer frequency, TF over GST control) in assay [4]; 1.05 fold enrichment (6-mer frequency, TF over GST control) in assay [5]; 1.19 fold enrichment (6-mer frequency, TF over GST control) in assay [6]. The binding signal in assay [7] was 1.26 fold enrichment (6-mer frequency, TF over GST control); in assay [8], 1.24 fold enrichment (6-mer frequency, TF over GST control).
Take CAATCT: the binding signal in assay [1] was 1.21 fold enrichment (6-mer frequency, TF over GST control); in assay [2], 1.14 fold enrichment (6-mer frequency, TF over GST control); in assay [3], 1.18 fold enrichment (6-mer frequency, TF over GST control); in assay [4], 1.03 fold enrichment (6-mer frequency, TF over GST control); in assay [5] it was 1.25 fold enrichment (6-mer frequency, TF over GST control); in assay [6] it was 1.16 fold enrichment (6-mer frequency, TF over GST control). Besides, the binding signal in assay [7] is 1.19 fold enrichment (6-mer frequency, TF over GST control); in assay [8], 1.19 fold enrichment (6-mer frequency, TF over GST control).
Turning to CTGCTT, the binding signal in assay [1] is 1.67 fold enrichment (6-mer frequency, TF over GST control); in assay [2], 1.7 fold enrichment (6-mer frequency, TF over GST control); in assay [3] it was 1.63 fold enrichment (6-mer frequency, TF over GST control); in assay [4], 1.67 fold enrichment (6-mer frequency, TF over GST control); in assay [5], 1.57 fold enrichment (6-mer frequency, TF over GST control); in assay [6], 1.64 fold enrichment (6-mer frequency, TF over GST control). Moreover, the binding signal was 1.75 fold enrichment (6-mer frequency, TF over GST control) in assay [7] and 1.71 fold enrichment (6-mer frequency, TF over GST control) in assay [8].
For TAATCT, the binding signal in assay [1] is 1.39 fold enrichment (6-mer frequency, TF over GST control); in assay [2] it was 1.32 fold enrichment (6-mer frequency, TF over GST control); in assay [3] it was 1.43 fold enrichment (6-mer frequency, TF over GST control); in assay [4] it was 1.34 fold enrichment (6-mer frequency, TF over GST control); in assay [5] it was 1.5 fold enrichment (6-mer frequency, TF over GST control); in assay [6], 1.46 fold enrichment (6-mer frequency, TF over GST control). For the same sequence, the binding signal in assay [7] is 1.28 fold enrichment (6-mer frequency, TF over GST control); in assay [8], 1.37 fold enrichment (6-mer frequency, TF over GST control).
On to TTTTCC, for which the binding signal is 1.65 fold enrichment (6-mer frequency, TF over GST control) in assay [1]; 1.71 fold enrichment (6-mer frequency, TF over GST control) in assay [2]; 1.69 fold enrichment (6-mer frequency, TF over GST control) in assay [3]; 1.67 fold enrichment (6-mer frequency, TF over GST control) in assay [4]; 1.78 fold enrichment (6-mer frequency, TF over GST control) in assay [5]; 2.37 fold enrichment (6-mer frequency, TF over GST control) in assay [6]. Also, the binding signal in assay [7] was 1.82 fold enrichment (6-mer frequency, TF over GST control); in assay [8], 2.08 fold enrichment (6-mer frequency, TF over GST control).
For the sequence CAATCC, the binding signal was 1.25 fold enrichment (6-mer frequency, TF over GST control) in assay [1]; 1.2 fold enrichment (6-mer frequency, TF over GST control) in assay [2]; 1.22 fold enrichment (6-mer frequency, TF over GST control) in assay [3]; 1.4 fold enrichment (6-mer frequency, TF over GST control) in assay [4]; 1.16 fold enrichment (6-mer frequency, TF over GST control) in assay [5]; 1.21 fold enrichment (6-mer frequency, TF over GST control) in assay [6]. Further, the binding signal in assay [7] is 1.19 fold enrichment (6-mer frequency, TF over GST control); in assay [8], 1.22 fold enrichment (6-mer frequency, TF over GST control).
